Source: PubChem
Only some compounds are listed: those with a hit (about 5.7% of all), similar ones and a draw of the others.
KB-3-1 cytotox = KB-3-1 parental cell cytotoxicity; KB-3-1 viability, CellTiter-Glo ATP luminescence, 72 h; Potency, µM (doses to about 46.1 µM), most hits filed as cytotoxic; actives 1.4% (n = 400,000); further: nearly all actives have a fitted effect of over 60% in size
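Viability of parental KB-3-1 cells, measured by CellTiter-Glo luminescence, followed a 72 h incubation at 37 °C with pinned compounds in phenol-red-free DMEM containing 10% FBS.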
KB-V1 cytotox = kills drug-selected multidrug resistant KB-V1 cells | KB-V1 MDR cells viability, CellTiter-Glo, 72 h | Potency, µM (doses to about 46.1 µM), actives largely listed as cytotoxic | actives 3.4% (n = 400,000) | AID 1347076; further: nearly all actives have a fitted effect of over 60% in size
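KB-V1 cells (P-gp-expressing MDR subline of KB-3-1) in phenol-red-free DMEM with 10% FBS were exposed to library compounds over a concentration series for 72 h at 37 degrees C. Viability read by CellTiter-Glo luminescence; concentration-effect curves fitted after normalization.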
HT1080 IDH1KD tx = kills HT-1080 cells with IDH1 knockdown; actives 2% (n = 360,000); HT-1080 IDH1 knockdown viability, ATP luminescence, 48 h; Potency, µM (top dose mostly 46.1 µM), usual class: cytotoxic
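Cytotoxicity counter-line: IDH1KD HT-1080, 48 h, CellTiter-Glo. Curves classed by r2, magnitude and activity.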
HT1080NT lethal = kills 2HG-producing HT-1080-NT fibrosarcoma cells; Potency, µM (top dose mostly 46.1 µM), actives largely listed as cytotoxic; AID 686970; actives 1.6% (n = 360,000); HT-1080-NT fibrosarcoma viability, CellTiter-Glo ATP luminescence, 48 h;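 further: NT is the 2HG producing partner of a matched IDH1 knockdown line; nearly all actives have a fitted effect of over 55% in size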
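Luminescent CellTiter-Glo readout after 48 hours of compound exposure at 37 degrees C defined viability of HT-1080-NT cells. Activity was normalized to DMSO wells and cell-free media wells; concentration-response curves were fitted and assigned curve classes.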
A number is an active result; . = inactive; ? = inconclusive; / = not tested or not shown; [ ] = remark or other dose. The call rests on the fitted dose curve; in most records, active means well fitted curve in the direction sought with a large enough effect; inconclusive means small, poorly fitted or top-dose-only effect, or another doubt; inactive means no such curve, though single readings can be large; an effect the other way counts as inactive or inconclusive.

SMILES	KB-3-1 cytotox	KB-V1 cytotox	HT1080 IDH1KD tx	HT1080NT lethal
CCOCCOC(=O)C1=C(C)NC2=C(C(=O)CC(c3cccs3)C2)C1c1ccsc1 (stereo not drawn)	.	21µM	.	?
Cc1ccsc1CN(C)CC(=O)Nc1cccc(S(=O)(=O)N(C)c2ccccc2)c1	.	.	.	.
COc1ccc(S(=O)(=O)N(Cc2ccccc2)c2ccccc2C(=O)N2CCOCC2)cc1	?	13µM	?	23µM
CCCCCc1c(-c2cccc(Cl)c2)ncn1CCc1ccccc1OC	.	?	.	.
Cc1nc([N+](=O)[O-])c(Br)n1CC(=O)c1ccc(F)cc1	.	.	18µM	?
CCCc1ccc(OC(C)c2nc(-c3ccc(-n4cccc4)cc3)no2)cc1 (stereo not drawn)	.	.	/	/
Cc1ccc(S(=O)(=O)c2cc3c(=O)n4ccccc4nc3n(C)c2=N)cc1	.	6.51µM	.	.
O=C1CCC[C@@H]2C[C@@]3(C[C@@H]4CCN1[C@H]24)Nc1ccccc1NC3=NC1CCCCC1	.	.	/	/
c1ccc(Cn2nnnc2C(c2ccncc2)N2CCOCC2)cc1 (stereo not drawn)	.	.	.	.
CCCCCCN1C[C@@H](n2cc(-c3ccc(F)cc3)nn2)[C@H](O)C[C@@H]1c1ccc(Cl)cc1	?	?	.	.
COc1cccc(C(NC(C)=O)c2ccc3cccnc3c2O)c1 (stereo not drawn)	3.66µM	.	?	.
C=CCN=C1CCCc2c1[nH]c1ccc(C)cc21	6.5µM	3.3µM	.	.
Cc1ccc(N2C(=O)CSC23C(=O)N(CC(=O)NCc2ccccc2)c2ccccc23)cc1 (stereo not drawn)	.	.	/	/
CC(C)Cn1c(=O)c2c(nc3n2CCCN3CCc2ccccc2)n(C)c1=O	.	10µM	.	.
Cc1ccccc1CNc1nc(N(C)C)nc2c1cnn2C	.	.	/	/
COc1ccc(-c2cc(C(=O)N3CCN(c4ccccc4OC)CC3)c3cc(C(C)C)ccc3n2)cc1	?	.	/	/
COC(=O)c1cccc(C(=O)Nc2ccc(C)cc2Br)n1	.	15µM	.	.
Cc1ccc(Cc2cnc(NC(=O)c3cccs3)s2)cc1	.	?	?	.
Cc1ccc(CNC(=O)c2nnn(Cc3ccc(F)cc3)c2N)cc1	.	.	/	/
Cc1ccc(C(=O)c2oc3ccccc3c2NC(=O)COc2ccccc2Cl)cc1	.	.	/	/
OC(Cc1cccnc1)(c1ccccc1)c1ccccc1	?	18µM	.	.
CN1CCN(C2Cc3ccccc3Sc3cc(C(F)(F)F)ccc32)CC1 (stereo not drawn)	.	.	20.6µM	16.4µM
COc1ccc(OC)c(NC(=O)Cn2cnc3onc(-c4ccc(Cl)cc4)c3c2=O)c1	?	.	/	/
COc1ccc(CNC(=O)c2ccc3nc(C(C)C)oc3c2)cc1OC	.	.	/	/
Cc1ccccc1C(=O)NC1CCN(Cc2nnnn2Cc2ccc(F)cc2)CC1	.	21µM	.	.
SMILES	KB-3-1 cytotox	KB-V1 cytotox	HT1080 IDH1KD tx	HT1080NT lethal
Cc1nc(N2CCC(C)CC2)c2c(C)c(C(=O)Nc3ccc(C)c(F)c3)sc2n1	.	.	.	.
COc1ccc(OC)c(NC(=O)COC(=O)c2c3c(nc4ccccc24)CCCC3)c1	25.9µM	25.9µM	?	?
COCCCNC(=O)C(=O)Nc1ccc2c(c1)N(S(=O)(=O)c1cccs1)CCC2	1.16µM	1.03µM	2.31µM	?
Cc1csc2c(N3CCN(C(=O)c4ccc(C(C)(C)C)cc4)CC3)ncnc12	.	?	?	18µM
CN1C=C/C(=C\c2cc[n+](C)c3ccccc23)c2ccccc21	.	.	6.51µM	?
O=C(CCCn1c(=O)c2sccc2n(Cc2c(F)cccc2Cl)c1=O)NCc1ccccc1	.	.	/	/
Cc1ccc(S(=O)(=O)Nc2ccc3c(c2)CCC3)cc1	?	21µM	.	.
CCCCOc1ccccc1NC(=O)Cn1c(-c2nonc2N)nc2ccccc21	4.6µM	1.8µM	1.3µM	1.5µM
CCC(=O)N1CCc2cc(S(=O)(=O)NC(Cc3ccccc3)C(=O)Nc3cccc(OC)c3)ccc21 (stereo not drawn)	.	.	/	/
Cc1cc([N+](=O)[O-])ccc1NC(=O)C(C)N1CCN(c2ccccn2)CC1 (stereo not drawn)	.	21µM	.	.
CN(C)CCCNC(=S)Nc1ccc(Oc2ccccc2)cc1	.	.	.	.
Cc1ccc(-c2cc(-c3ccccc3Cl)[nH]n2)c(O)c1	.	.	11µM	?
O=C(COc1ccc2ccccc2c1Br)N1CCN(c2ccccn2)CC1	?	23µM	.	.
COc1cc(N(C)C)ccc1C=c1c2ccccc2n2c1cc(-c1ccccc1)[n+]2C	1µM	?	12µM	?
NC(=O)CC(c1ccccc1)c1ccc2c(c1)OCO2 (stereo not drawn)	.	.	.	.
COC(=O)c1ccccc1-c1ccc(/C=N/NC(N)=O)o1	14.6µM	5.17µM	.	.
O=C(Cn1c(=O)n(Cc2ccco2)c(=O)c2sc3ccccc3c21)Nc1ccccc1C(F)(F)F	.	.	/	/
Cc1ccc(OCCn2c(Br)nc3c2c(=O)n(C)c(=O)n3C)cc1	21µM	?	.	.
CC(=O)c1ccc(Nc2nc3ccccc3nc2-n2nc(C)cc2C)cc1	.	.	/	/
